Columns and labels:
Details in all cases: concentration: 1 μM, replicates: in singlicate; n = 1
[1] = system: MAP4K3
[2] = system: MAP4K4
[3] = system: MAP4K5
[4] = system: MAPKAPK2
[5] = system: MAPKAPK5
[6] = system: MARK1
[7] = system: MARK2
[8] = system: MARK3
[9] = system: MARK4
[10] = system: MAST1
[11] = system: T1, MEK1
T1 construct: gene MAP2K1

[12] = system: T2, MEK2
T2 construct: gene MAP2K2

[13] = system: T3, MEK3
T3 construct: gene MAP2K3

[14] = system: T4, MEK4
T4 construct: gene MAP2K4

[15] = system: T5, MEK5
T5 construct: gene MAP2K5

[16] = system: T6, MEK6
T6 construct: gene MAP2K6

[17] = system: MELK
[18] = system: MERTK
[19] = system: MET
[20] = system: T7, MINK
T7 construct: gene MINK1
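Further: KINOMEscan kinase panel screen.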

Row | SMILES | %Inh [1] [%] | %Inh [2] [%] | %Inh [3] [%] | %Inh [4] [%] | %Inh [5] [%] | %Inh [6] [%] | %Inh [7] [%] | %Inh [8] [%] | %Inh [9] [%] | %Inh [10] [%] | %Inh [11] [%] | %Inh [12] [%] | %Inh [13] [%] | %Inh [14] [%] | %Inh [15] [%] | %Inh [16] [%] | %Inh [17] [%] | %Inh [18] [%] | %Inh [19] [%] | %Inh [20] [%]
1 | O=C(Nc1n[nH]c2cc(-c3cccc(F)c3)ccc12)C1CC1 [SB-735464] | 0 | 42 | 6 | 0 | 21 | 9 | 25 | 0 | 5 | 34 | 8 | 10 | 8 | 4 | 31 | 0 | 0 | 23 | 0 | 61
2 | COc1ccc(S(=O)(=O)NC2CCN(c3cc(C)nc(Nc4cccc(C#N)c4)n3)CC2)cc1.O=C(O)C(F)(F)F [GSK1653539] | 0 | 0 | 0 | 0 | 0 | 0 | 12 | 0 | 0 | 0 | 0 | 0 | 0 | 0 | 1 | 0 | 0 | 0 | 0 | 0
3 | CC(C)(C)n1cnc2c(N)ncnc21 [SKF-97359] | 0 | 0 | 0 | 0 | 0 | 0 | 1 | 21 | 3 | 58 | 0 | 0 | 39 | 0 | 8 | 0 | 0 | 0 | 0 | 0
4 | COc1ccc(Nc2nccc(N3CCC(NC(=O)Nc4cccc(C(C)=O)c4)C3)n2)cc1 (centres unmarked) [GSK1379731] | 0 | 8 | 0 | 0 | 0 | 0 | 0 | 0 | 10 | 0 | 0 | 0 | 0 | 40 | 36 | 0 | 0 | 35 | 0 | 0
5 | Nc1nc(-c2ccc3c(N)n[nH]c3c2)cc(N2CCCC2)n1 [GSK2227430] | 0 | 0 | 0 | 0 | 0 | 0 | 0 | 0 | 6 | 0 | 0 | 64 | 0 | 0 | 7 | 8 | 0 | 8 | 0 | 10
6 | COc1ccc(COc2cc(-n3cnc4ccccc43)sc2C(N)=O)cc1 [GSK1024304] | 0 | 2 | 24 | 0 | 0 | 0 | 1 | 5 | 11 | 0 | 0 | 0 | 0 | 14 | 32 | 0 | 0 | 1 | 0 | 24
7 | C[C@@H](Oc1cc(-n2cnc3ccc(NC(=O)NC(C)(C)C)cc32)sc1C(N)=O)c1ccccc1Cl [GSK346294] | 0 | 2 | 0 | 12 | 0 | 1 | 0 | 0 | 9 | 0 | 0 | 0 | 0 | 14 | 18 | 0 | 21 | 8 | 0 | 4
8 | Cc1ccc(NC(=O)c2ccnc(N3CCN(C)CC3)c2)cc1-c1ccc(C(=O)NCC2CC2)cc1 [GW775604] | 9 | 0 | 0 | 0 | 0 | 12 | 0 | 10 | 41 | 0 | 3 | 25 | 1 | 0 | 2 | 11 | 0 | 0 | 0 | 0
9 | N#Cc1ccc(-c2cc(-c3c[nH]nc3-c3ccccn3)ccn2)cc1 [GW693028] | 0 | 46 | 0 | 4 | 0 | 0 | 0 | 0 | 0 | 26 | 0 | 0 | 0 | 1 | 13 | 0 | 0 | 15 | 0 | 76
10 | Cc1nnc(-c2ccc3ncc(-c4ccc(S(C)=O)cc4)n3c2)o1 (centres unmarked) | 0 | 0 | 0 | 22 | 5 | 0 | 20 | 0 | 0 | 34 | 9 | 9 | 6 | 24 | 42 | 0 | 4 | 0 | 15 | 0

From article PMC5540273 (PLoS ONE, 2017)
